Source: PubChem
MCF10A rerep = A quantitative high throughput screen for small molecules that induce DNA re-replication in MCF 10a normal breast cells; MCF 10A DNA re-replication, Hoechst nuclear intensity, 48 h; Potency, µM (highest dose often 46.1 µM), usual class: activators; 350,000 compounds, 2.9% hits; further: nearly all actives have a fitted effect of over 50% in size
SW480 rereplic = A quantitative high throughput screen for small molecules that induce DNA re-replication in SW480 colon adenocarcinoma cells | SW480 DNA re-replication, Hoechst DNA content imaging, 48 h | Potency, µM (doses to about 46.1 µM), most hits filed as activators | 340,000 compounds, 1.8% hits; further: nearly all actives have a fitted effect of over 55% in size
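Quantitative HTS format with DMSO vehicle controls; 48 hr drug incubation at 37 C, then 40 min Hoechst staining and scanning imager measurement at 405 nm excitation.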
HT1080 IDH1KD tx = qHTS for induction of synthetic lethality in tumor cells producing 2HG: qHTS for the HT-1080-IDH1KD cell line | 360,000 compounds, 2% hits | Potency, µM (series often up to 46.1 µM), hits mostly cytotoxic | HT-1080 IDH1 knockdown viability, ATP luminescence, 48 h
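% activity derives from luminescence (CellTiter-Glo), normalised to DMSO and no-cell wells. HT-1080-IDH1KD cells, 750/well, had 48 h compound exposure at 37 °C.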
KB-V1 cytotox = qHTS assay for MDR1-selective chemotherapeutics: Primary screen using the drug-selected MDR subline cells KB-V1 | Potency, µM (series often up to 46.1 µM), most hits filed as cytotoxic | 400,000 compounds, 3.4% hits | KB-V1 MDR cells viability, CellTiter-Glo, 72 h; further: nearly all actives have a fitted effect of over 60% in size
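In this primary screen, KB-V1 cells overexpressing P-gp are incubated with library compounds (lowest to highest concentration) for 72 h at 37 degrees C before a luminescent ATP viability read.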
KB-3-1 tox = qHTS assay for MDR1-selective chemotherapeutics: Primary screen using the parental adenocarcinoma cell KB-3-1; KB-3-1 viability, CellTiter-Glo ATP luminescence, 72 h; Potency, µM (titrated, usually from 46.1 µM), hits mostly cytotoxic; 400,000 compounds, 1.4% hits; further: nearly all actives have a fitted effect of over 60% in size
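Cytotoxicity measured as CellTiter-Glo luminescence after 72 h at 37 C. Compound titrations were pinned onto drug-naive KB-3-1 parental adenocarcinoma cells grown in DMEM with 10% FBS, and normalized data fitted to concentration-response curves.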
HT1080NT lethal = qHTS for induction of synthetic lethality in tumor cells producing 2HG: qHTS for the HT-1080-NT fibrosarcoma cell line | HT-1080-NT fibrosarcoma viability, CellTiter-Glo ATP luminescence, 48 h | Potency, µM (doses to about 46.1 µM), actives largely listed as cytotoxic | 360,000 compounds, 1.6% hits | AID 686970, 2013;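 further: NT is the 2HG producing partner of a matched IDH1 knockdown line; nearly all actives have a fitted effect of over 55% in size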
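HT-1080-NT fibrosarcoma cells (2HG-overproducing), 750 cells/well in RPMI with 5% FBS, dosed after 2 h and incubated 48 h at 37C. CellTiter-Glo luminescence normalized to DMSO and no-cell wells; concentration-response curves fitted and classed.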
Hits are given with their value; i = inactive; ? = inconclusive; nt = no result shown; [ ] = another dose, or the depositor's remark. An excerpt weighted towards active compounds, which were near 7.9% of everything screened. The call rests on the fitted dose curve; in most records, active means well fitted curve in the direction sought with a large enough effect; inconclusive means small, poorly fitted or top-dose-only effect, or another doubt; inactive means no such curve, though single readings can be large; an effect the other way counts as inactive or inconclusive.

SMILES | MCF10A rerep | SW480 rereplic | HT1080 IDH1KD tx | KB-V1 cytotox | KB-3-1 tox | HT1080NT lethal
Cc1cc(C)c(COc2ccc(/C=N/n3c(C)n[nH]c3=S)cc2)c(C)c1 | 13µM | i | ? | i | i | ?
CCCn1c(N)c(C(=O)CSc2nnc(C)n2Cc2ccccc2)c(=O)n(C)c1=O | i | i | i | i | i | i
COc1ccc(NC(=O)c2c(Cl)cnn2C)c(C)c1 | i | i | i | i | i | i
O=C(CSc1nnc(-c2ccccc2F)n1C1CCCCC1)Nc1cc(C(=O)O)ccc1Cl | i | i | i | i | i | i
O=C(c1ccco1)N1CCN(C(=O)C(Sc2ccccc2)c2ccccc2)CC1 (stereo not given) | ? | i | i | 20.6µM | ? | i
O=C(N/N=C/c1cn(-c2cccs2)nc1-c1ccccc1)c1ccccc1Br | i | i | i | i | i | i
Cc1cc(C)c2cc3c(N)c(C(=O)N4CCc5ccccc5C4)sc3nc2c1 | i | i | i | i | i | i
Cc1cccc(/C=C2/Sc3ccc(C(=O)N4CCOCC4)cc3NC2=O)c1 | ? | i | i | i | i | i
Cc1ccc(C(=O)NNC(=O)c2ccc(S(=O)(=O)N3CCCCC3)cc2)cc1 | ? | 16µM | ? | i | i | i
O=[N+]([O-])c1ccc(-c2cn3ccccc3n2)cc1 | i | i | i | ? | i | i
CCCN1CCc2c(sc(NC(=O)CCS(=O)(=O)c3ccccc3)c2C(N)=O)C1 | 21µM | 18µM | i | nt | nt | i
O=C(NCCOc1ccccc1F)c1cc([N+](=O)[O-])ccc1N1CCOCC1 | ? | 9.2µM | 8.2µM | i | ? | 6.5µM
CNC(=S)NNC(=O)CCn1nc(C)c(Br)c1C | i | ? | 16µM | i | i | 11µM
CCCOc1ccc(C2C(C(=O)c3cc4ccccc4o3)=C(O)C(=O)N2c2cc(C)on2)cc1OC (stereo not given) | i | i | ? | i | i | ?
CCOC(=O)C1CCCN(C(=O)/C=C/c2ccc(Cl)cc2)C1 (stereo not given) | i | i | i | i | i | i
O=C(NC1CCCCC1)N1CCC(c2nc(-c3ccc(S(=O)(=O)N4CCCC4)cc3)no2)CC1 | ? | ? | i | 2.59µM | 8.2µM | i
N#CC(=C1C=CC(=NO)C(Cl)=C1)c1ccccc1 | nt | nt | 5.8µM | ? | 6.5µM | 7.3µM
Cc1ccc(C(NC(=O)C2CCN(CCCOc3ccccc3)CC2)c2ccccn2)cc1 (stereo not given) | nt | nt | ? | i | i | ?
CC(C)COC(=O)N1CC(O)CC1C(=O)Nc1ccc2c(c1)OCO2 (stereo not given) | i | i | i | i | i | i
COc1ccc(C(=O)Nn2c(SCC(=O)c3ccc(Cl)cc3)nc3ccccc3c2=O)cc1 | i | i | ? | 5.8µM | i | ?
OC(c1ccc(F)cc1)c1nc(-c2csc3ccccc23)cs1 (stereo not given) | nt | nt | i | ? | i | ?
Cc1ccc(SCC(=O)Nc2ccc(-c3nc4ccccc4[nH]3)cc2)cc1 | 13µM | i | i | i | i | i
O=C(O)CC(SCC(=O)Nc1ccc(S(=O)(=O)N2CCCC2)cc1)C(=O)O (stereo not given) | i | i | i | i | i | ?
CCOCCCn1c(=S)[nH]c2cc(C(=O)NC3CCCCC3C)ccc2c1=O (stereo not given) | i | i | i | i | i | i
NC(c1ccc(F)c(F)c1)c1nc(-c2cncnc2)cs1 (stereo not given) | nt | nt | i | i | i | ?
SMILES | MCF10A rerep | SW480 rereplic | HT1080 IDH1KD tx | KB-V1 cytotox | KB-3-1 tox | HT1080NT lethal
COc1cccc(CNC(=O)COC(=O)c2cc(Br)c(Br)s2)c1 | i | i | i | i | i | i
O=C1c2ccccc2C2=Nc3ccccc3SC(c3cccc(F)c3)C12 (stereo not given) | 11.6µM | ? | ? | 16.4µM | 20.6µM | ?
O=C(NC1CCCCC1)C1CCN(S(=O)(=O)N2CCCCCC2)CC1 | i | i | i | 16µM | i | i
COc1ccc(-c2ccc(C#N)c(SCC(=O)OCc3ccccc3)n2)cc1OC | 9.2µM | ? | i | i | i | i
Cc1ccccc1NC(=O)c1c(NC(=O)c2cccs2)sc2c1CCC(C)C2 (stereo not given) | nt | nt | nt | i | i | nt
CC1CCCCC1NC(=O)c1ccncc1 (stereo not given) | i | 18.4µM | i | i | i | i
Cc1c(Cl)ccc2c1NC(=O)[C@]21N[C@@H](Cc2ccccc2)[C@H]2C(=O)N(c3ccc(F)cc3)C(=O)[C@H]21 | i | i | ? | 9.2µM | ? | i
CSc1ncccc1C(=O)OCC(=O)N1CCN(C(=O)c2ccco2)CC1 | i | i | i | i | i | i
CC1(C)Cc2ccccc2-c2nnc(SCC(=O)N3CCN(c4ccccc4)CC3)n21 | i | i | ? | 2.3µM | 12µM | i
Cc1cc(N=Cc2c(O)ccc3ccccc23)no1 | i | i | ? | ? | i | ?
COCCn1c(SCC(=O)Nc2cc(C)on2)nc2c([nH]c3ccccc32)c1=O | nt | nt | i | i | i | i
N#Cc1c(-c2ccc(Cl)cc2)c(-c2ccc(Cl)cc2)nn(CCOC(=O)CCC(=O)O)c1=O | 1.8µM | ? | 7.3µM | 7.3µM | 2.3µM | 5.2µM
Cc1ccc2nc(-c3ccc(SCC(=O)Nc4nnc(C)s4)nc3)[nH]c2c1 | 18µM | ? | 9.2µM | i | i | 21µM
Cc1ccc(S(=O)(=O)c2cc3c(=O)n4ccccc4nc3n(Cc3ccco3)c2=N)cc1 | i | i | ? | 8.2µM | i | ?
O=C(NC1CCCC1)c1cccc2c1C(=O)c1ccc(/C=C/c3ccccc3)cc1S2(=O)=O | i | i | i | i | ? | i
Cc1ccc(-c2cc(=O)c3cc(F)ccc3[nH]2)cc1 | ? | i | i | ? | ? | i
Cc1ccc(S(=O)(=O)CCC(=O)NCCN2C(=O)S/C(=C\c3ccccc3)C2=O)cc1 | ? | i | i | 12µM | i | i
O=c1[nH]nc(Sc2ncnc3sccc23)n1CCc1ccccc1 | ? | i | ? | i | ? | 18µM
Cc1cccc(CN2CCCC(C(=O)Nc3ccc(-c4cscn4)cc3)C2)c1 (stereo not given) | i | ? | ? | ? | 16.4µM | ?
COc1cccc(C2C(C(=O)c3cc4ccccc4o3)=C(O)C(=O)N2c2cc(C)on2)c1 (stereo not given) | 18µM | i | i | i | i | ?
Cn1c(SCC(=O)NCc2ccccc2)nc2ccccc21 | i | i | i | 14.6µM | i | i
Cc1cc(N2C(=O)C(=O)/C(=C(/O)c3ccccc3)C2c2cccs2)no1 (stereo not given) | i | i | i | i | i | i
CCCCNc1ccc(-c2nc(-c3ccccc3)no2)cc1[N+](=O)[O-] | nt | nt | nt | i | i | nt
CCOc1ccc(NC(=O)N(C2CCCC2)C2CCN(C(C)=O)CC2)cc1 | i | i | i | i | i | i
